Source: PubChem BioAssay (Tox21)
Where “and” joins values, the source holds several entries; their conditions need not be identical. Equal entries are not always repeated. Records with an inconclusive call do not appear. Calls of active or inactive are those of the source. Unless noted, calls come from the whole dose curve.

Key:
[1] = Nuclear factor erythroid 2-related factor 2/antioxidant responsive element (Nrf2/ARE) small molecule agonists: qHTS cell viability counter screen in human keratinocytes (AID 1919968; active = well fitted curve in the direction sought with a large enough effect in the repeat runs; an effect the other way counts as inactive or inconclusive; note: nearly all actives have a fitted effect of over 55% in size; note: potency is the fitted concentration of half-maximal effect)
Procedure, shortened: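 Stably transfected HaCaT (KeratinoSens), 1,500/well. Test agents in DMSO were applied for 23 h, 37 C/5% CO2. CellTiter-Fluor was incubated 1 h before the fluorescence read.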

[2] = Nuclear factor erythroid 2-related factor 2/antioxidant responsive element (Nrf2/ARE) small molecule agonists: luciferase reporter gene qHTS assay in human keratinocytes (AID 1919969); note: nearly all actives have a fitted effect of over 35% in size; note: potency is the fitted concentration of half-maximal effect
[3] = molecular target: KiSS-1 receptor (Homo sapiens) (UniProt Q969F8); test: Human kisspeptin (KISS1R) small molecule agonists, calcium flux assay in KISS1R-HEK293 cells (AID 1920064; active = well fitted curve in the direction sought with a large enough effect in the repeat runs; an effect the other way counts as inactive or inconclusive)
Chain of KiSS-1 receptor (Homo sapiens) (Q969F8 whole entry, looked up): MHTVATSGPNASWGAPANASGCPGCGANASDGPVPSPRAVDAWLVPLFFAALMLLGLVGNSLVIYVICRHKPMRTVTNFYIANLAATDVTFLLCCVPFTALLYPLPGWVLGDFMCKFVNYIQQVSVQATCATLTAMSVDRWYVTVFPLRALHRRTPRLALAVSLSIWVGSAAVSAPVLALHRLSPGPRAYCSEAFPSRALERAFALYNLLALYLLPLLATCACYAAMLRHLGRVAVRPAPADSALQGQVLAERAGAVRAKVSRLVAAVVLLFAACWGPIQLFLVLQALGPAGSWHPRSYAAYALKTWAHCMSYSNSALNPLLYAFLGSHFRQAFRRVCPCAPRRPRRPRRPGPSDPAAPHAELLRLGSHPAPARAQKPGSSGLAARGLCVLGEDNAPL
Procedure, shortened: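 After overnight (18 h) culture at 37 C/5% CO2, human KISS1R-HEK293 cells received calcium dye for 1 h, then test compound; emission at 540 nm (excitation 480 nm) was tracked for 3 min.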

[4] = G protein-coupled receptor (GPCR) small molecule agonists, calcium flux assay: HEK293 wild type cell line counter screen (AID 1920065)
Procedure, shortened: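 Following 18 h incubation at 37 C/5% CO2, plates got calcium dye for 1 h; compounds, ATP or DMSO were then pinned in and fluorescence followed kinetically (480/540 nm).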

[5] = p53 small molecule agonists, cell-based qHTS assay with human liver microsomes: qHTS cell viability counter screen (AID 1963579); note: nearly all actives have a fitted effect of over 45% in size
Procedure, shortened: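 Metabolic activation used human liver microsomes and NADPH, both 0.5 mg/mL final, over 16 hours at 37 C on p53RE-bla cells (4,000/well). Cytotoxicity measured by CellTiter-Glo luminescence, 30 min at room temperature.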

[6] = p53 small molecule agonists, cell-based qHTS assay: qHTS cell viability counter screen (AID 1963581); note: nearly all actives have a fitted effect of over 45% in size
Procedure, shortened: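 qHTS counter screen: 16 h compound exposure at 37 C of p53RE-bla HCT-116 cells (4,000 per well, seeded 5 h prior), cell viability by ATP luminescence.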

[7] = molecular target: 5-hydroxytryptamine receptor 2A (Homo sapiens) (UniProt P28223); test: 5-hydroxytryptamine receptor 2A (HTR2A) small molecule antagonists, cell-based qHTS assay (AID 1963586); note: nearly all actives have a fitted effect of over 45% in size
Chain of 5-hydroxytryptamine receptor 2A (Homo sapiens) (P28223 whole entry, looked up): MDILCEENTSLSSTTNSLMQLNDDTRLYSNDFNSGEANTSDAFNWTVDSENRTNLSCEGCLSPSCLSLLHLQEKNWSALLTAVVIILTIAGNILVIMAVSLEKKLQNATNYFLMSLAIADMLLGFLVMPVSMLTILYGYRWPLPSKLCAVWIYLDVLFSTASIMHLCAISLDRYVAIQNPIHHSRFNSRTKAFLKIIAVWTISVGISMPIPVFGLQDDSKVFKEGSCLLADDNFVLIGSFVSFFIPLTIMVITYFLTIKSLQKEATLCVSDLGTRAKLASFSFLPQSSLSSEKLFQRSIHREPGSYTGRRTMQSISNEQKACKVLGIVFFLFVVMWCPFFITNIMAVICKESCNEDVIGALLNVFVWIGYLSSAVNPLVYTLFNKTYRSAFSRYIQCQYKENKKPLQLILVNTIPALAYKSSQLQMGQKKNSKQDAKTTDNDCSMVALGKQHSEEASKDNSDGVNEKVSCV
Procedure, shortened: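 CHO cells stably expressing human HTR2A were plated for 18 h at 37 C, then loaded with calcium dye for 1 h. Compounds were preincubated 5 min at room temperature before DOI (4 nM solution) was added. Kinetic fluorescence was read for 3 min.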

[8] = molecular target: 5-hydroxytryptamine receptor 2A (Homo sapiens) (UniProt P28223); test: 5-hydroxytryptamine receptor 2A (HTR2A) small molecule agonists, cell-based qHTS assay (AID 1963587); note: nearly all actives have a fitted effect of over 30% in size
Procedure, shortened: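 HTR2A-CHO cells, plated 18 h at 37 C/5% CO2, dye-loaded 1 h at 37 C; compounds in DMSO added by pin tool (agonist mode). Intracellular calcium flux read as kinetic fluorescence on FDSS over 2 min at 1 s intervals.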

[9] = molecular target: Muscarinic acetylcholine receptor M1 (Homo sapiens) (UniProt P11229); test: Cholinergic receptor muscarinic 1 (CHRM1) small molecule antagonists, cell-based qHTS assay (AID 1963588); note: nearly all actives have a fitted effect of over 40% in size; note: potency is the fitted concentration of half-maximal effect
Chain of Muscarinic acetylcholine receptor M1 (Homo sapiens) (P11229 whole entry, looked up): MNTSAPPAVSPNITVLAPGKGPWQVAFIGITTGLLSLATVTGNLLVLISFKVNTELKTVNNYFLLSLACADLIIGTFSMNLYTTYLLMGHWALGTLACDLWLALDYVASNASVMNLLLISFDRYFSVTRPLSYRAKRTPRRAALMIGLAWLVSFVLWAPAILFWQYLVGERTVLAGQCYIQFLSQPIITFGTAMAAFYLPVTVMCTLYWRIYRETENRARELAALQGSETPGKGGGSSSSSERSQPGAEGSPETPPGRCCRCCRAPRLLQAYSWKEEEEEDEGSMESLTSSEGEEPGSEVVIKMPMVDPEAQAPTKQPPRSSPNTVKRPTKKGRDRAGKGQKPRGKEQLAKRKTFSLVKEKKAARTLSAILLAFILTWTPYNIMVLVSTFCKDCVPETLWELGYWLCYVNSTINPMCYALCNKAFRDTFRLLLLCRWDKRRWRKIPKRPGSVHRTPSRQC
Procedure, shortened: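 Compounds were tested at 15 concentrations in three independent runs. Dye-loaded CHRM1-CHO cells were exposed 5 min at room temperature before stimulation by acetylcholine added at 50nM. Intracellular calcium was read kinetically on FDSS for 3 min.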

[10] = molecular target: Muscarinic acetylcholine receptor M1 (Homo sapiens) (UniProt P11229); test: Cholinergic receptor muscarinic 1 (CHRM1) small molecule agonists, cell-based qHTS assay (AID 1963589); note: nearly all actives have a fitted effect of over 35% in size
Procedure, shortened: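 Kinetic fluorescence (1 s intervals) of calcium-sensitive dye in human M1 CHO cells after compound addition; cells pre-incubated 18 h at 37 C/5% CO2 and dye-loaded 1 h.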

[11] = cAMP Responsive Elements (CRE) small molecule antagonists, cell-based qHTS assay (AID 1963591; active = well fitted inhibition curve with a large enough effect in the signal ratio in the repeat runs, not every such curve was filed as active; the % refers to the signal ratio; note: potency is the fitted concentration of half-maximal effect)
Procedure, shortened: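 Reporter line CRE-bla HEK 293T in dialyzed-FBS DMEM; cells preincubated 18 h, treated 3 h with compound plus NKH477 (0.25 uM final); LiveBLAzer FRET, 2 h RT.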

[12] = molecular target: D(2) dopamine receptor (Homo sapiens) (UniProt P14416); test: Dopamine D2 receptor (DRD2) small molecule agonists, cell-based qHTS assay (AID 1963594); note: nearly all actives have a fitted effect of over 35% in size; note: potency is the fitted concentration of half-maximal effect
Chain of D(2) dopamine receptor (Homo sapiens) (P14416 whole entry, looked up): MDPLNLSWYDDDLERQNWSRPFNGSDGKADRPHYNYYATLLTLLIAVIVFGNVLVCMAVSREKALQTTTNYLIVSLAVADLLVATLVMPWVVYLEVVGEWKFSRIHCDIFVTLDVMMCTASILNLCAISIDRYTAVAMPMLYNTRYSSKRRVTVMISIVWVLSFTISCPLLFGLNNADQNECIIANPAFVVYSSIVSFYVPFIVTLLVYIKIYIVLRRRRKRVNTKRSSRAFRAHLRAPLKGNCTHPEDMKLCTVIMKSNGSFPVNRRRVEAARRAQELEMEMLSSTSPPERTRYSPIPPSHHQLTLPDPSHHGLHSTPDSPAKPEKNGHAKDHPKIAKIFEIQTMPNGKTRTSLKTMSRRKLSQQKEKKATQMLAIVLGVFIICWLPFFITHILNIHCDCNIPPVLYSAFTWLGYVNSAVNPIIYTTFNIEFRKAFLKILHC
Procedure, shortened: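 HEK293 cells stably expressing DRD2 were cultured 24 h at 37 C, then given Ro20-1724 (0.1 mM final) and compounds for 10 min at room temperature. NKH477 (200nM) was then added for 30 min. cAMP was read by HTRF.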

[13] = p53 small molecule agonists, cell-based qHTS assay with rat liver microsomes: qHTS cell viability counter screen (AID 1963580); note: nearly all actives have a fitted effect of over 45% in size
Procedure, shortened: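 Luminescent ATP readout (CellTiter-Glo, 30 min at room temperature) reports viability of p53RE-bla HCT-116 cells after 16 h at 37 C with test compounds under metabolic activation by rat liver microsomes and NADPH at 0.5 mg/mL final each.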

[14] = molecular target: Beta-2 adrenergic receptor (Homo sapiens) (UniProt P07550); test: Adrenergic beta2 receptor (ADRB2) small molecule antagonists, cell-based qHTS assay (AID 1963592); note: series mostly up to about 92 µM; nearly all actives have a fitted effect of over 50% in size
Chain of Beta-2 adrenergic receptor (Homo sapiens) (P07550 whole entry, looked up): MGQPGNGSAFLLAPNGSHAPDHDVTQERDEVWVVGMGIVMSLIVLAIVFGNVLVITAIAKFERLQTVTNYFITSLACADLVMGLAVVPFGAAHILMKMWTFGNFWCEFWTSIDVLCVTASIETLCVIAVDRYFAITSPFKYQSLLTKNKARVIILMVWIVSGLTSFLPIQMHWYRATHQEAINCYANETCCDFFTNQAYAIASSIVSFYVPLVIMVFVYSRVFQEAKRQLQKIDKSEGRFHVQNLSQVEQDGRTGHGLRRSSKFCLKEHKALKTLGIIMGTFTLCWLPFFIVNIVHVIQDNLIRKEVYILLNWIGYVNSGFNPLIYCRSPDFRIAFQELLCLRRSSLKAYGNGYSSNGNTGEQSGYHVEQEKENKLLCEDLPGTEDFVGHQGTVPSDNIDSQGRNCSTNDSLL
Procedure, shortened: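 Assay format: CHO-ADRB2 cells, 18-20hr seeding at 37C/5% CO2, then compound plus 1nM isoproterenol agonist mix for 0.5hr RT. Homogeneous time-resolved fluorescence cAMP detection after 1hr, expressed as 665/615 nm ratio.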

[15] = molecular target: Beta-2 adrenergic receptor (Homo sapiens) (UniProt P07550); test: Adrenergic beta2 receptor (ADRB2) small molecule agonists, cell-based qHTS assay (AID 1963593);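 note: CHO cells stably overexpressing human ADRB2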
Procedure, shortened: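 CHO cells stably over-expressing ADRB2 were plated overnight at 37C, then dosed with compounds plus a stimulation mix containing 100uM IBMX and 25uM Ro-20-1724 for 0.5hr at room temperature. cAMP was measured by HTRF competition, 1hr.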

[16] = molecular target: D(2) dopamine receptor (Homo sapiens) (UniProt P14416); test: Dopamine D2 receptor (DRD2) small molecule antagonists, cell-based qHTS assay (AID 1963595; active = well fitted inhibition curve with a large enough effect in the signal ratio in the repeat runs, with a control signal flat; the % refers to the signal ratio)
Procedure, shortened: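 Human DRD2 antagonist qHTS measuring cAMP by HTRF. The cells are exposed to compound for 10 min, then to NKH477 (200 nM) and quinpirole (12 nM) for 30 min at RT, with Ro20-1724 (0.1 mM) present throughout.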

[17] = cAMP Responsive Elements (CRE) small molecule agonists, cell-based qHTS assay (AID 1963590)
Procedure, shortened: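 Test agents in DMSO were incubated 3 h at 37 C/5% CO2 with CRE-bla HEK 293T cells seeded 18 h earlier; LiveBLAzer B/G FRET substrate was added and read after 2 h at room temperature.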

[18] = p53 small molecule agonists, cell-based qHTS assay with rat liver microsomes (AID 1963578)
Procedure, shortened: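 Metabolic activation by rat liver microsomes and NADPH, each 0.5 mg/mL final, added right after compounds to p53RE-bla reporter cells (4,000/well, plated 5 h earlier). 16 h at 37 C, then LiveBLAzer substrate for 2 h at room temperature in the dark; fluorescence read-out.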

[19] = p53 small molecule agonists, cell-based qHTS assay with human liver microsomes (AID 1963577);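 note: p53 response element beta-lactamase reporter cells with liver microsomes plus NADPH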
Procedure, shortened: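 With metabolic activation: human liver microsomes (0.5 mg/mL final) plus NADPH (0.5 mg/mL final) added alongside compounds to p53RE-bla cells; 16 h 37 C exposure; beta-lactamase read by LiveBLAzer fluorescence.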

[20] = p53 small molecule agonists, cell-based qHTS assay (AID 1963582; active = well fitted activation curve with a large enough effect in the signal ratio in the repeat runs, not every such curve was filed as active; the % refers to the signal ratio; note: potency is the fitted concentration of half-maximal effect)
Procedure, shortened: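 Measured: fluorescence from cleaved LiveBLAzer substrate. System: p53RE-bla cells, 16 h compound treatment at 37 C, 2 h substrate step at room temperature.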

Measured: Potency

NC[C@H](O)c1ccc(O)c(O)c1
active: [12] 16.6 µM
inactive: [1] | [2] | [3] | [4] | [5] | [6] | [7] | [8] | [9] | [10] | [11]

O=C(O)c1cc2ccccc2cc1O
inactive: [1] | [2] | [3] | [4] | [5] | [13] | [6] | [8] | [9] | [10] | [11] | [14] | [15] | [12] | [16]

C[C@]12CCC(=O)C=C1CC[C@@H]1[C@@H]2[C@@H](O)C[C@@]2(C)[C@H]1CC[C@]2(O)C(=O)CO
inactive: [1] | [2] | [3] | [4] | [5] | [13] | [17] | [11] | [14] | [12] | [16]

CCCN1C=CN(C)C1
inactive: [1] | [2] | [3] | [4] | [5] | [13] | [6] | [7] | [8] | [10] | [11] | [14] | [15] | [12] | [16]

COC(=O)c1ccc([N+](=O)[O-])cc1
inactive: [1] | [2] | [3] | [4] | [18] | [5] | [6] | [7] | [8] | [9] | [10] | [11] | [14] | [15] | [12] | [16]

C=CC(=O)CC
inactive: [1] | [2] | [3] | [19] | [18] | [5] | [13] | [6] | [20] | [7] | [8] | [10] | [17] | [11] | [14] | [15] | [12]

Cc1cc(C)c(N)c(Cl)c1
inactive: [1] | [2] | [3] | [4] | [19] | [5] | [13] | [6] | [20] | [7] | [8] | [9] | [10] | [17] | [11] | [14] | [12] | [16]

CC(C)c1ccc2c(C(C)C)cc(C(C)C)c(S(=O)(=O)O)c2c1
inactive: [1] | [2] | [3] | [4] | [19] | [5] | [13] | [6] | [20] | [7] | [8] | [9] | [17] | [11] | [14] | [12] | [16]

c1ccc2sc(SSN3CCOCC3)nc2c1
inactive: [3] | [5] | [13] | [6] | [7] | [9] | [10] | [17] | [14] | [15] | [12] | [16]
active: [1] 30.6 µM | [2] 24.3 µM

NCc1cccc(CN)c1
inactive: [1] | [2] | [3] | [19] | [18] | [5] | [13] | [6] | [7] | [8] | [10] | [17] | [11] | [14] | [15] | [16]
active: [9] 42.1 µM

c1ccc2cnncc2c1
inactive: [1] | [2] | [3] | [19] | [18] | [5] | [13] | [6] | [20] | [7] | [8] | [9] | [17] | [11] | [14] | [12] | [16]

CCC(C)=O
inactive: [1] | [2] | [3] | [4] | [18] | [5] | [13] | [6] | [20] | [7] | [8] | [9] | [10] | [11] | [14] | [15] | [12] | [16]

Nc1cc(=O)[nH]c(N)n1
inactive: [1] | [2] | [4] | [19] | [18] | [5] | [13] | [6] | [20] | [7] | [8] | [9] | [10] | [17] | [14] | [12] | [16]

COc1cccc2c1C(=O)c1c(O)c3c(c(O)c1C2=O)C[C@@](O)(C(=O)CO)C[C@@H]3O[C@H]1C[C@H](N)[C@H](O)[C@H](C)O1
active: [1] 7.5 µM | [2] 2.73 µM and 6.68 µM | [20] 0.457 µM | [11] 26.6 µM
inactive: [4] | [19] | [18] | [5] | [6] | [17]

O=[N+]([O-])c1ccc(/C=C/c2ccc([N+](=O)[O-])cc2S(=O)(=O)O)c(S(=O)(=O)O)c1
inactive: [1] | [2] | [3] | [4] | [5] | [13] | [6] | [7] | [8] | [9] | [10] | [17] | [11] | [14] | [12] | [16]

CC(C)(C)c1ccc(S)cc1
inactive: [1] | [3] | [4] | [18] | [5] | [13] | [6] | [20] | [7] | [8] | [9] | [10] | [17] | [11] | [12]
active: [2] 48.6 µM
